The supplement of paper PMC9942566
± gives the standard deviation of the averaged measurements.

Tested on: Serratia marcescens K904 PosmB-luxCDABE reporter (pMQ747)
Assay: PosmB-lux reporter fold induction (RLU/OD600 relative to no-compound control), highest over Biolog concentrations; higher = stronger Rcs reporter activation
Settings: wild type K904; 4 h
Experimental: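 Serratia marcescens K904 (wild type) or its isogenic ΔrcsB mutant, carrying the Rcs-dependent PosmB-luxCDABE reporter plasmid pMQ747, was grown in LB at OD600 0.1 in Biolog Phenotype MicroArray plates PM11-20 for 4 h at 30-32°C. Each compound is present at 3-4 proprietary concentrations (not stated); per the Fig. S1 legend the value given is the highest fold over those wells. Three independent trials.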

Compound | PosmB-lux reporter fold induction
On1ccccc1=S [1-Hydroxy-pyridine-2-thione] (Biolog plate: PM14, well positions: C5-8) | 4.06 ± 1.3
C/C=C/C=C/C(=O)O [sorbic acid] (Biolog plate: PM16, well positions: H9-12) | 2.12 ± 0.59
CO[C@@H]1[C@@H](O[C@@H]2O[C@H](C)[C@@H](O[C@H]3C[C@@](C)(O)[C@@H](OC(=O)CC(C)C)[C@H](C)O3)[C@H](N(C)C)[C@H]2O)[C@@H](CC=O)C[C@@H](C)[C@@H](O)/C=C/C=C/C[C@@H](C)OC(=O)C[C@H]1OC(C)=O [josamycin] (Biolog plate: PM19, well positions: A2-4) | 1.27 ± 0.74
CCN(CC)CCOC(=O)c1ccc(N)cc1 [Procaine] (Biolog plate: PM15, well positions: A2-4) | 1.21 ± 0.28
O=c1ccc2ccc(O)cc2o1 [umbelliferone] (Biolog plate: PM19, well positions: C5-8) | 1.07 ± 0.18
CO/N=C(\C(=O)N[C@@H]1C(=O)N2C(C(=O)O)=C(COC(N)=O)CS[C@H]12)c1ccco1 [Cefuroxime] (Biolog plate: PM13, well positions: D1-4) | 1.85 ± 0.24
O=[N+]([O-])c1ccc(-[n+]2nc(-c3ccccc3)nn2-c2ccc(I)cc2)cc1 [iodonitro tetrazolium violet] (Biolog plate: PM19, well positions: D5-8) | 0.511 ± 0.27
O=P(O)(O)OP(=O)(O)O [sodium pyrophosphate decahydrate] (Biolog plate: PM18, well positions: A5-8) | 1.27 ± 0.59
